# Out of some 400,000 compounds screened, about 5,500 (1.4%) were called active. Not shown: some 9% with an inconclusive outcome. This is one part of a sample in which actives are shown more often than they occur. Unmarked numbers belong to inactive results. Calls follow the shape of the dose curve; as a rule, active = well fitted cell-killing curve with a large enough effect; inconclusive = small, poorly fitted or top-dose-only effect, or effect the other way; inactive = flat fitted curve, though single readings scatter.
# Assay: qHTS assay for MDR1-selective chemotherapeutics: Primary screen using the parental adenocarcinoma cell KB-3-1; also: nearly all actives have a fitted effect of over 60% in size
# Conditions: KB-3-1 viability, CellTiter-Glo ATP luminescence, 72 h; series mostly up to 46.1 µM; activity change, negative = cytotoxic: at the top concentration
# Summary of the method: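 Viability of parental KB-3-1 cells, measured by CellTiter-Glo luminescence, followed a 72 h incubation at 37 °C with pinned compounds in phenol-red-free DMEM containing 10% FBS.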
# % is scaled to controls: 0 for no effect and ±100 for the full control effect; potency is read from the fitted curve at half-maximal effect.
SMILES,"activity change, negative = cytotoxic",Potency
Cc1cccc(C(=O)Nc2ccc(-c3nc4ccccc4s3)c(C)c2)c1,1.57%,
Cc1ccccc1CCNC(=O)C1CCN(c2nc3ccccc3nc2C(F)(F)F)CC1,-10.5%,
O=S1(=O)N=C(Oc2cccc(Br)c2)c2ccccc21,0%,
O=C(Nc1ccc2nc(SCCOc3ccccc3)sc2c1)c1ccco1,4.12%,
CC(=O)c1cc(-c2ccccc2)[nH]c1N1CCCC1,0%,
O=C(CSc1nnc(CNC(=O)c2ccccc2)n1-c1ccc(F)cc1)Nc1ccccc1F,0.161%,
CN(O)C(=S)c1ccccc1,,0.0052 µM (active)
CC(C)Sc1oc(-c2cccs2)nc1S(=O)(=O)c1ccc(Cl)cc1,4.33%,
Cc1ccc(C)c(OCC(=O)Nc2sc3c(c2C#N)CCCC3)c1C,-13.9%,
COc1ccccc1CNC(=O)CCCCn1c(=O)c2ccccc2n(CC(=O)Nc2cc(Cl)ccc2C)c1=O,7.54%,
COc1ccc(-c2cccc(NS(=O)(=O)c3cc(C)c(OC)c(C)c3C)c2)nn1,,3.66 µM (active)
Cc1ccc(CC2(C)C(=O)Nc3ccc(OC(F)(F)F)cc32)cc1 (stereo unspecified),0%,
COc1ccc(-n2c(=O)c3c(c4cc(OC)ccc4n3C)n(Cc3cccc(C)c3)c2=O)cc1,,inactive
COc1ccc(CCNC(=O)COC(=O)c2cc(=O)c3ccccc3o2)cc1,-1.64%,
CCc1ccc(S(=O)(=O)n2ccnc2)cc1,16.3%,
Cc1ccc(-c2cnc(C3CC3)o2)cc1S(=O)(=O)Nc1cccc(C)c1C,-2.72%,
O=C(Nc1ncc([N+](=O)[O-])s1)C1COc2ccccc2O1 (stereo unspecified),,16.4 µM (active)
O=C(NCc1cccnc1)C(=O)NCC(c1cccnc1)N1CCN(c2ccccc2)CC1 (stereo unspecified),2.59%,
CCc1nc2onc(C)c2c(=O)n1CC(=O)O,-2.75%,
COC(=O)c1ccccc1NC(=O)c1cc(-c2ccccc2O)no1,6%,
COc1ccc2c(c1)c(N1CCCC1=O)c(C(=O)Nc1ccccc1C(F)(F)F)n2C,3.33%,

SMILES,"activity change, negative = cytotoxic",Potency
CCOC(=O)c1ccc(NC(=O)Cn2cc(S(=O)(=O)Cc3ccccc3F)c3ccccc32)cc1,16.2%,
COc1ccc(CNc2nc(-c3ccc(Cl)cc3)cc(C(F)(F)F)n2)cc1,2.34%,
CCOc1ccc(Br)cc1S(=O)(=O)N1CCC(C(=O)O)CC1,-15.3%,
CCc1cc2c(NC(Cc3ccccc3)C(=O)O)ncnc2s1 (stereo unspecified),16.8%,
Cc1cc(-c2ccc(S(=O)(=O)N3CCc4ccccc4C3)s2)on1,5.38%,
COc1cccc(-n2c(SCC(=O)NC3CCCCC3)nc3n[nH]c(C)c3c2=N)c1,,13 µM (active)
COc1ccccc1N1CCN(C(=O)c2ccc(NC3=NC4CS(=O)(=O)CC4S3)cc2)CC1 (stereo unspecified),0%,
CCCc1ccc(OCc2ccc(C(=O)N/N=C/c3cccc([N+](=O)[O-])c3)o2)c(OC)c1,,18.4 µM (active)
CC1CCN(S(=O)(=O)c2ccc3c(ccn3CCC(=O)NCc3ccc(N(C)C)cc3)c2)CC1,0.784%,
O=[N+]([O-])c1ccc(S(=O)(=O)N2CCN(c3nc(-c4ccccc4)nc4ccccc34)CC2)cc1,29.8%,
C=CCn1c(CC(=O)Nc2cccc(OC)c2)nnc1SCC(=O)NC1CCCCC1,19%,
CC(=O)c1ccc(Oc2cc(C)nc(-n3nc(C)cc3C)n2)cc1,,0.651 µM (active)
CCn1c2c(c(=O)n3ncc(C(=O)N4CCN(c5ccccc5)CC4)c13)CN(Cc1ccc(OC)cc1)CC2,-2.44%,
O=C(CN1CCCCCC1)Nc1ccc(S(=O)(=O)N2CCCCC2)cc1,-4.68%,
Nc1nnc2c(C(F)(F)F)nc3ccccc3n12,-3.46%,
Cc1ccc(CNC(=O)c2cc(-c3ccccc3C)n(CC3CC(c4cccc([N+](=O)[O-])c4)=NO3)n2)cc1 (stereo unspecified),6.56%,
CCOc1ccc(NC(=O)CCC(=O)N2CC(C)Oc3ccc(C)cc32)cc1 (stereo unspecified),-8.02%,
O=C(CC(O)(C(F)(F)F)C(F)(F)F)Nc1ccc(Cl)c(Cl)c1,,5.17 µM (active)
COC(=O)c1scc(-c2ccc(C)cc2)c1S(=O)(=O)Nc1cc(Cl)c(OC)cc1OC,-0.714%,
COc1ccc(-c2cc(-c3nc(-c4cc(OC)c(OC)c(OC)c4)no3)[nH]n2)c(OC)c1,-12.8%,
COc1cccc(-c2cc(NC(C)=O)c3ncc(-c4cccc(C(C)=O)c4)n3c2)c1,0%,

SMILES,"activity change, negative = cytotoxic",Potency
COc1ccccc1/C=N\Nc1cc(C)nc(-n2nc(C)cc2C)n1,,7.31 µM (active)
Cc1ccc(C(=O)CSc2nc(-c3ccccc3)nc3c2CCCC3)c(C)c1,-1.42%,
CSc1n[nH]c(-c2ccco2)n1,-2.46%,
COC(=O)C1C(=O)NCC1c1ccc(C)cc1 (stereo unspecified),16.2%,
CCOC(=O)c1cccc(NC(=O)Cn2cnc3nc4c(cc3c2=O)CCCC4)c1,8.88%,
Cn1c2ccccc2c(=O)c2c(=O)n(Cc3ccco3)c(COc3ccccc3)nc21,,7.31 µM (active)
CCOC(=O)c1cc2c(=O)n3ccccc3nc2n(CC2CCCO2)c1=NC(=O)c1ccccc1Br (stereo unspecified),8.06%,
Cc1cccc(-n2ncc(C(=O)N3CCC(C)CC3)c2C2CCN(C(=O)OC(C)(C)C)CC2)c1,1.23%,
CC(C)CC(COCc1ccc(Cl)cc1)N1CCN(C(=O)c2ccc(C(F)(F)F)cc2)CCC1=O (stereo unspecified),,18.4 µM (active)
COc1ccc(NC(=O)Cn2c(=O)n(Cc3ccc(C(=O)NCc4ccccc4Cl)cc3)c(=O)c3ccccc32)cc1,4.15%,
Cc1cc(C)nc(N/N=C/c2c(CO)cnc(C)c2O)n1,13.8%,
CC(=O)N1c2ccc(S(=O)(=O)N3CCCCCC3)cc2CC1C(=O)NCc1ccccc1C (stereo unspecified),5.84%,
Cc1ccc(Cc2nc3ccccc3nc2SCC(=O)Nc2cccc(C(F)(F)F)c2)cc1,-20.9%,
C=CCn1nc(C(=O)OCC)cc1-c1sc(NC(=O)c2ccccc2)nc1C,8.61%,
COc1cc(OC)c(C2C=C(C(=O)O)Nc3ncnn32)cc1OC (stereo unspecified),-2.08%,
CCOC(=O)CSC1=C(C#N)C(c2sccc2C)CC(=O)N1 (stereo unspecified),,5.01 µM (active)
COC(=O)c1c(C)oc(C)c1S(=O)(=O)NCc1ccc(Cl)cc1,-8.99%,
COc1ccccc1N1CCN(C(=O)c2cc(=O)c3cc(C)ccc3o2)CC1,,13 µM (active)
CCC(=O)N1CCc2cc(CNC(=O)Nc3ccccc3Cl)ccc21,-20.1%,

# Reference: PubChem BioAssay AID1347075 (National Center for Advancing Translational Sciences (NCATS), 2019)
